ELG1 DNA repair: qHTS screen for small molecules that inhibit ELG1-dependent DNA repair in human embryonic kidney (HEK293T) cells expressing luciferase-tagged ELG1; AID 504467, 2011; HEK293T ELG1-luciferase reporter, luminescence, 16 h; DNA damage induced by 5-fluorouridine; hit rate 2.3% among 330,000; Potency, µM (highest dose often 46.1 µM), inactives show at the top dose activity change, negative = inhibition, actives largely listed as inhibitors; also: % is scaled to controls: 0 for no effect and ±100 for the full control effect; nearly all actives have a fitted effect of over 55% in size
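Overnight (16 hr) co-exposure of 2,000 cells/well to 5-fluorouridine and compound at 37 °C preceded detection. Luciferase was quantified via ONE-Glo luminescence; loss of signal denotes inhibition.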
ELG1 genotox: qHTS screen for small molecules that induce genotoxicity in human embryonic kidney (HEK293T) cells expressing luciferase-tagged ELG1; AID 504466, 2011; HEK293T ELG1-luciferase reporter, luminescence, 16 h; hit rate 1.3% among 330,000; Potency, µM (top dose mostly 46 µM), for inactives: top-dose activity change, positive = activation, usual class: activators; also: % of control where 0% means no effect; nearly all actives have a fitted effect of over 60% in size
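16 hr compound incubation (37 °C, 5% CO2) of HEK293T cells carrying luciferase-tagged ELG1; luciferase then measured by ONE-Glo luminescence after 30 min at RT.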
SMN2 splice up: qHTS Assay for Enhancers of SMN2 Splice Variant Expression. HEK293 SMN2-luciferase splicing reporter, luminescence, 30-36 h. Potency, µM (titrated, usually from 46.1 µM), for inactives: at the highest dose activity change, positive = activation, hits mostly activators. hit rate 2.8% among 210,000. AID 1458, 2008; also: % of control where 0% means no effect; nearly all actives have a fitted effect of over 55% in size
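HEK293 cells carry an SMN2 […]–luciferase reporter in which exon 7 inclusion puts luciferase in frame. Cells were plated 10-12 h before compound addition, then incubated 30-36 h at 37C. ONE-Glo luminescence was read; sodium butyrate at 4.5 mM final served as control.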
NPC1 promoter act: qHTS Assay for NPC1 Promoter Activators. Potency, µM (titrated, usually from 9.22 µM), for the others: top-dose activation, actives largely listed as activators. Huh7 NPC1 promoter luciferase reporter, 24 h. hit rate 2.4% among 320,000; also: % of control where 0% means no effect; nearly all actives have a fitted effect of over 60% in size
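Luminescence read-out of NPC1 promoter-driven luciferase in stably transfected Huh7 cells; compounds delivered in DMSO and left 24 h at 37C, 5% CO2, qHTS titration format.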
Rab9 prom act: qHTS Assay for Rab9 Promoter Activators. Huh7 Rab9 promoter-luciferase reporter, luminescence, 24 h. Potency, µM (titrated, usually from 9.22 µM), for the others: at the highest dose activation, negative = inhibition, most hits filed as activators. hit rate 2.8% among 320,000; also: % of control where 0% means no effect; nearly all actives have a fitted effect of over 60% in size
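Rab9 promoter-driven luciferase in stably transfected Huh7 cells; 1500 cells/well rested 2 h, exposed to compound in DMSO for 24 h at 37 °C, 5% CO2. Luminescence read 10 min after adding luciferase reagent at ambient temperature.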
FLuc counter: qHTS profiling assay for firefly luciferase inhibitor/activator using purifed enzyme and Km concentrations of substrates (counterscreen for miR-21 project). Luciferin 4-monooxygenase (Photinus pyralis), P08659. purified FLuc, Km substrates, luminescence inhibition. Potency, µM (top dose mostly 57.5 µM), inactives show at the top dose activity change, negative = inhibition, usual class: inhibitors. hit rate 6.9% among 360,000;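 also: plate controls were vehicle for no effect and reference inhibitor for full effect; nearly all actives have a fitted effect of over 55% in size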
Target sequence (P08659 whole entry, looked up): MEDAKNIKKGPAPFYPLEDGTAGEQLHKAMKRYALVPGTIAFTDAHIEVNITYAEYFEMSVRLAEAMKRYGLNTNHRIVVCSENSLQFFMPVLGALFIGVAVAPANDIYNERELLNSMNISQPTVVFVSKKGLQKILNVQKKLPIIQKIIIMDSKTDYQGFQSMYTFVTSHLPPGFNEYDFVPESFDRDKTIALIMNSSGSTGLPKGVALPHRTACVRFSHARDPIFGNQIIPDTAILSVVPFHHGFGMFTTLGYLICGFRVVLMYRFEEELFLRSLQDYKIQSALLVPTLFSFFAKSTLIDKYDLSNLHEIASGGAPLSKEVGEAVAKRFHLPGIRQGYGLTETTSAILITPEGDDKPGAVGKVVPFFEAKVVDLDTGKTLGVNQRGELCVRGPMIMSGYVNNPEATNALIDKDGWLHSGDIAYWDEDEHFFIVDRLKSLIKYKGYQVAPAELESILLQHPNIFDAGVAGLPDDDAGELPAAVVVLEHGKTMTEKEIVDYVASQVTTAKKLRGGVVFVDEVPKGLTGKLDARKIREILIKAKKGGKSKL
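Biochemical qHTS of compounds, final roughly 60 µM downward over six points, against 10 nM purified firefly luciferase using Km concentrations of substrates (10 uM D-luciferin, 10 uM ATP) in Tris acetate pH 7.5 buffer; luminescence output.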
Numbers without * were called inactive; ? = inconclusive; . = not tested or not shown; [ ] = dose if it differs, or a comment. This is a sample that favours compounds with a hit; in the whole collection about 9.2% have one here. Calls follow the shape of the dose curve; as a rule, active = well fitted curve in the direction sought with a large enough effect; inconclusive = small, poorly fitted or top-dose-only effect, or another doubt; inactive = no such curve, though single readings can be large; an effect the other way counts as inactive or inconclusive. Potency is read from the fitted curve at half-maximal effect.

SMILES	ELG1 DNA repair	ELG1 genotox	SMN2 splice up	NPC1 promoter act	Rab9 prom act	FLuc counter
CC(C)NC(=O)c1cc(-c2ccc3c(c2)OCO3)on1	?	?	.	0.56µM*	0.63µM*	3.8µM*
Cc1c(C(=O)Nc2ccncc2)oc2ccccc12	?	?	-24%	15%	14%	19µM*
CCOC(=O)CN(C(=O)CSc1nnc2c(n1)[nH]c1ccccc12)c1ccccc1	-20%	1%	-31%	-5%	1%	1%
CCOC(=O)c1cc(-c2ccc(OC)cc2)n(CCC(=O)NCCc2ccccc2)c1C	.	.	.	.	.	-5%
CCCc1ccc(-c2ccc(/C=C/C(=O)O)cc2)nc1	?	8%	-70%	-25%	-28%	0.54µM*
COc1ccc(NC(=O)c2ccccc2OCc2c(C)noc2C)cc1OC	2%	6%	.	-4%	-5%	0%
CCc1ccccc1NC(=O)N1CCc2ccccc2C1	?	15%	.	-1%	20%	-16%
CCCNc1c(NS(=O)(=O)c2ccc3c(c2)CCCC3)c(=O)oc2ccccc12	?	-7%	.	4%	14%	0%
NS(=O)(=O)c1ccc(NCC2COc3ccccc3O2)c([N+](=O)[O-])c1 (stereo not given)	11%	4%	11%	-1%	21%	-11%
CC(=O)c1c(C)oc2ccc(OCc3ccccc3)cc12	?	12%	.	26%	27%	17µM*
C=CCn1c(COc2ccccc2)nnc1SCC(=O)N/N=C/c1ccc(C)cc1	0%	3%	18%	-7%	0%	12µM*
Cc1cccc(N2CCN(C(=O)CN3C(=O)C4CC=CCC4C3=O)CC2)c1C (stereo not given)	?	10%	1%	?	3.2µM*	17µM*
CCCCOC(=O)c1ccc(NC(=O)c2cc(-c3cccs3)on2)cc1	.	.	.	.	.	-5%
CC(=O)Nc1ccc(N=Cc2c(O)c3ccccc3oc2=O)cc1	0%	0%	.	-4%	-4%	?
Cc1ccc(-c2noc(-c3ccccc3Br)n2)cc1	?	?	13µM*	0.79µM*	2.8µM*	0.67µM*
C/C(=N\Nc1nc2ccccc2s1)c1cccs1	?	?	.	?	3.5µM*	0.67µM*
Cc1ccc(-c2csc3nc(-c4ccncc4)[nH]c(=O)c23)cc1	16%	1%	.	-17%	-25%	-16%
CN(NS(C)(=O)=O)c1c(C#N)c(C(F)(F)F)nn1C	-17%	-9%	0%	0%	-11%	-3%
COc1nc(-c2ccccc2)ccc1-c1noc(-c2ccco2)n1	?	21µM*	13µM*	?	4µM*	8.5µM*
Cc1ccc2nc(-c3ccc(Cl)c(NC(=O)c4cccnc4)c3)oc2c1	.	.	-4%	.	.	0.6µM*
O=C(COc1ccc2ccc(=O)oc2c1)Nc1ccc2c(c1)OCCO2	2%	8%	12%	2%	27%	9.5µM*
COc1ccc(-c2nc3n(c2C)Cc2ccccc2-3)cc1	?	13µM*	.	2.5µM*	?	2.4µM*
CCCn1c(=O)sc2cc(NC(=O)c3ccccc3OCC)ccc21	.	.	-9%	.	.	5%
COC(=O)Nc1ccc(OCC(=O)N2CCOCC2)cc1	2%	0%	6%	-3%	-4%	5%
CCN1/C(=C/c2ccc3cc(C)ccc3[n+]2CC)Sc2cc(C)ccc21	2.1µM*	-4%	-63%	-34%	-41%	-12%
SMILES	ELG1 DNA repair	ELG1 genotox	SMN2 splice up	NPC1 promoter act	Rab9 prom act	FLuc counter
CC1(C)Cc2c(cnn2-c2ccccc2)-c2c1c1ccccc1n2CC(O)CCl (stereo not given)	26µM*	-17%	-21%	-5%	1%	-8%
CCCCN(CCCC)C(=O)CSc1nnc(-c2cc(OC)c(OC)c(OC)c2)o1	10µM*	-20%	-54%	-2%	-11%	7%
CCOC(=O)CNc1c(-c2ccc(O)cc2)nc2ccccn12	17%	4%	-1%	3%	24%	?
COc1ccc(C2CC(=O)c3cc(-c4nc(-c5cccc([N+](=O)[O-])c5)cs4)c(=O)n(-c4ccccc4N)c3C2)cc1 (stereo not given)	.	.	12%	.	.	-6%
Cc1ccc([N+](=O)[O-])cc1NC(=O)Nc1cccc(F)c1	16µM*	-13%	.	-2%	4%	2%
CCc1ccc(S(=O)(=O)/N=C2/C=C(Sc3ncn[nH]3)C(=O)c3ccccc32)cc1	21µM*	-15%	-78%	-11%	-8%	?
COc1ccc(CCNc2ncnc3c2nnn3C)cc1	.	.	.	.	.	5%
Cc1ccc(OC(=O)c2ccc(C)c([N+](=O)[O-])c2)cn1	3%	1%	11%	-1%	-4%	?
Cc1ccc(C(=O)COC(=O)c2cc(Cl)nc3ccccc23)cc1C	-3%	0%	-6%	-6%	-7%	15µM*
CCCCN(CC)CCNC(=O)CN1C(=O)COc2ccc(S(=O)(=O)N3CCOCC3)cc21	.	.	11%	.	.	0%
CCOC(Cn1c(SCC(=O)Nc2cc(C)on2)nc2ccccc2c1=O)OCC	0%	-1%	.	2%	-3%	2%
COc1ccc(N/N=C(\C#N)C(N)=O)cc1	?	9%	19%	9%	-2%	-17%
O=c1c(Cl)c(NCC2CCCO2)cnn1C12CC3CC(CC(C3)C1)C2 (stereo not given)	10%	30%	-42%	-3%	-6%	2%
COc1ccccc1N=Cc1c(C)[nH]n(-c2ccc(C)cc2C)c1=O	-17%	-4%	.	-1%	-4%	0%
COc1cccc(OC)c1C(=O)NC(=S)Nc1ccc2c(c1)Cc1ccccc1-2	10%	8%	10%	-1%	16%	3%
N#Cc1nc(COc2cccc(Cl)c2)oc1NCc1ccco1	?	?	12%	19%	?	19µM*
O=C(c1cccc(Cl)c1)n1nc(-c2cccnc2)nc1NCc1ccccc1	.	.	8%	.	.	-7%
CCCN(CCC)C(=O)c1cc(-c2ccc3c(c2)OCO3)nc2ccccc12	18µM*	-15%	-17%	-2%	-1%	?
Cc1ccc(C)c(N2CCN(CC(=O)Nc3ccc([N+](=O)[O-])cc3C(=O)Nc3ccccc3F)CC2)c1	?	0%	-6%	-4%	-3%	3%
CN(C)/C=C/C(=O)c1ccc(F)cc1F	6%	1%	.	-4%	-4%	4%
O=C(Nc1ccc(F)cc1)c1ccccc1	?	?	19%	?	?	24µM*
CC(=O)Nc1ccc(S(=O)(=O)Nn2cnnc2)cc1	3%	0%	8%	-2%	?	0%

Screening data deposited in PubChem BioAssay by National Center for Advancing Translational Sciences (NCATS).
